High-throughput results (PubChem BioAssay)
This excerpt belongs to a sample that is enriched for hits.
Pf Dd2 growth: blocks in vitro growth of P. falciparum Dd2; P. falciparum Dd2 growth, SYBR Green, 72 h; Potency, µM (top dose mostly 28.9 µM), without a hit: at the top dose activity, negative = inhibition, most hits filed as inhibitors; hit rate 4.3% among 120,000; AID 1347417; active means well fitted inhibition curve with a large enough effect;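 further: plate controls were DMSO vehicle for no effect and reference drug for full effect; nearly all actives have a fitted effect of over 65% in size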
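Infected erythrocytes (Dd2, 0.3% parasitemia, 2.5% hematocrit final) are added to compound in RPMI-1640/Albumax II medium, grown 72 h at 37C in low oxygen, then lysed with saponin/Triton-X containing SYBR Green and read by fluorescence.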
* hit, by the source's call; i = inactive; [ ] = another dose, or the depositor's remark. Potency means the concentration at half of the fitted maximal effect.

SMILES	Pf Dd2 growth
COc1ccc(-c2c(C)c3ccc(O)c(CN4CCN(CCO)CC4)c3oc2=O)cc1OC	3%
NCc1cccc(-c2cccc(Cl)c2)c1	13µM*
C=CCn1ncc(CN2CCC(c3nnc(Cn4ccnc4C)n3C)CC2)c1C	4%
Cc1ccc2occ(CC(=O)N(Cc3ccc(N(C)C)cc3)C3CCS(=O)(=O)C3)c2c1 (stereo not drawn)	-25%
Cc1ccc(Cl)cc1-n1nc(-c2c(C)nc3scc(CC(=O)NCCC(C)C)n3c2=O)cc1C	7.9µM*
Cc1ccccc1Nc1nnc(-c2ccc(C)c(S(=O)(=O)N3CCOCC3)c2)c2ccccc12	31%
O=C(NCCn1cccn1)c1coc(COc2cccc(C(F)(F)F)c2)n1	-25%
COc1cccc(NC(=O)c2cc3c(N4CCSCC4)nc(C)cn3n2)c1	i
Cc1ccc(CN2C(=O)[C@@H]3C[C@@H](O)CN3C3(CN(Cc4ccc(Cl)cc4)C3)C2=O)o1	-13%[44.1 µM]
CN1C(=O)CCC2(CNC(=O)c3ccncc3)CCC=C12 (stereo not drawn)	-24%
COc1ccc(Cl)cc1NC(=O)c1oc2ccc(S(=O)(=O)N3CCCCC3)cc2c1C	41%
Cn1c([C@H]2CCN(Cc3ccccc3)C2)nc2ccccc21	i
CC(C)(C)OC(=O)N1CCC(c2c(C(=O)N3CCN(C4CCCCC4)CC3)cnn2-c2cccc(Cl)c2)CC1	10µM*
COc1cccc(NC(=O)c2ccc3c(c2)NC(C)(COCCN(C)C)CO3)c1 (stereo not drawn)	-9%[44.1 µM]
CCNc1nc2c(c(=O)[nH]c(=O)n2C)n1CC(O)COc1ccc(Cl)cc1Cl (stereo not drawn)	-13%
CN(c1ccccc1)c1cc(=O)c2ccnc(NCCc3ccccn3)c2o1	i
COCCN1CCCCCC(O)c2cc(C(=O)NCC3CC3)ccc21 (stereo not drawn)	i
COc1ccc(CC(=O)N2CCc3cc(OC)c(OC)cc3C2COc2cc(C)cc(C)c2)cc1OC (stereo not drawn)	4µM*
CN1CCC(C(=O)N[C@@H]2CN(c3ncccn3)C[C@H]2CO)CC1	40%
Cc1cc(COc2ccccc2)oc1C(=O)N[C@@H]1CCOC[C@H]1OCCO	-4%
CC[C@H]1CN(C(=O)c2ccc(F)cc2)CC[C@H]1CC(=O)O	-16%[44.1 µM]
COc1ccc(CC(=O)N2[C@@H]3CC[C@H]2CC(NC(=O)c2ccncc2)C3)cc1 (stereo partly drawn)	-27%
Cc1ccc(CNC(=O)c2noc(-c3ccc4c(c3)OCO4)n2)cc1	i
O=C(NCC(c1ccc2c(c1)OCO2)N1CCOCC1)C(=O)Nc1cccc(Cl)c1 (stereo not drawn)	-10%
CC(C(=O)NCc1nnc2ccc(-c3ccccc3)nn12)c1ccccc1 (stereo not drawn)	-23%
SMILES	Pf Dd2 growth
Cc1csc(Nc2ccc3ncn(Cc4ccccc4)c(=O)c3n2)n1	11µM*
COc1cccc(NC(c2nnc(-c3ccccc3)o2)c2ccc(F)cc2Cl)c1 (stereo not drawn)	10µM*
Cc1cccc(Cn2cc(S(=O)(=O)c3cccc(C)c3)c(=O)c3cc(F)c(N4CCOCC4)cc32)c1	0%
Cc1ccc(CNc2nc3ccccc3c3nc(-c4cccc(C)c4)nn23)cc1	8%
O=C(c1ccc2ccccc2n1)N1CCC(N2CC3CC(C2)[C@H]2CCCC(=O)N2C3)CC1 (stereo partly drawn)	-4%
COc1ccc(-n2nc(C(=O)NCCc3ccc(OC)c(OC)c3)c3c4ccccc4n(C)c3c2=O)cc1Cl	2µM*
Cc1ccc(/C=C/c2onc(C)c2S(=O)(=O)N2CCC(C(=O)Nc3cc(F)ccc3F)CC2)cc1	-1%
CCC(c1ccccc1)N1Cc2cc(NS(=O)(=O)c3ccc(F)cc3)ccc2OC(C)C1=O (stereo not drawn)	i
O=C(NC[C@H]1OC[C@@H](NCc2ccc(F)cc2)[C@@H]1O)c1ccncc1	17%[44.1 µM]
Cc1cc(C)c(NC(=O)Cn2cccc2-c2nc(-c3ccccc3)no2)c(C)c1	11%
CC(=O)Nc1ccc(S(=O)(=O)N[C@H]2C[C@@H](c3nc(-c4ccccc4)no3)N(C)C2)cc1	-24%
CCOc1ccc(NC(=O)c2c(NC(=O)c3cccc(C)c3)sc3c2CCC3)cc1	13%
CCn1c(Cn2ccnc2)nnc1C1CCN(C(=O)C(C)(C)OC)CC1	-12%
Cc1nn(-c2ccccn2)c(C)c1[C@@H]1C=C[C@@H](NC(=O)CC(C)(C)CC(=O)O)C1	i
CCn1nccc1C(=O)N1CCCC2(C=Cc3ccccc3O2)CC1 (stereo not drawn)	-14%
O=C(NCCc1cccs1)C1CN(S(=O)(=O)C2CC2)CC12CCCCC2 (stereo not drawn)	-15%
COC(=O)CN1C(=O)[C@@H]2C[C@@H](O)CN2C2(CN(C3Cc4ccccc4C3)C2)C1=O	17%[44.1 µM]
O=C(CN1C(=O)NC2(CCS(=O)(=O)CC2)C1=O)Nc1ccc(F)cc1F	1%
COc1ccccc1Nc1ncc2c(n1)CCN(Cc1ccc(C)s1)C2	69%
CC(=O)N1CCC(C(=O)N2CCC3(CC2)NC(=O)N(c2ccccc2)N3)CC1	20%
CCOc1ccc(C2c3c(-c4ccccc4O)n[nH]c3C(=O)N2Cc2cccnc2)cc1OC (stereo not drawn)	i
COCc1cn([C@H]2CO[C@H]3[C@@H]2OC[C@H]3O)nn1	32%[44.1 µM]
CC(=O)Nc1ccc(S(=O)(=O)N[C@H]2CO[C@H]3[C@@H]2OC[C@@H]3Nc2nccc(C(C)(C)C)n2)cc1	-9%
